Experiment [1] in a line: qHTS for Inhibitors of the Functional Ribonucleoprotein Complex (vRNP) of Lassa (LASV) Arenavirus: LASV Primary Screen - GLuc reporter signal (AID 1347082; calls by dose curve; tested in HEK293 reporter line; note: nearly all actives have a fitted effect of over 60% in size; note: potency is the fitted concentration of half-maximal effect; for activity change, negative = inhibition: % is set by controls: 0 for no effect and ±100 for the full control effect).
The nature of experiment [2]: qHTS for Inhibitors of the Functional Ribonucleoprotein Complex (vRNP) of Lassa (LASV) Arenavirus: Viability assay - alamar blue signal for LASV Primary Screen (AID 1347083; calls by dose curve; tested in HEK293 reporter line; note: nearly all actives have a fitted effect of over 80% in size; note: potency is the fitted concentration of half-maximal effect).
The nature of experiment [3]: qHTS for Inhibitors of the Functional Ribonucleoprotein Complex (vRNP) of Lymphocytic Choriomeningitis Arenaviruses (LCMV): Viability assay - alamar blue signal for LCMV Primary Screen (AID 1347085; calls by dose curve; tested in HEK293 reporter line; note: nearly all actives have a fitted effect of over 80% in size; note: potency is the fitted concentration of half-maximal effect).
A short description of experiment [4]: Cytotoxicity counterscreen for inhibitors of SARS-CoV-2 cell entry (AID 1645845; calls by dose curve; note: nearly all actives have a fitted effect of over 50% in size). The method, boiled down:
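48 h compound treatment (after 1 h preincubation), HEK293-ACE2 cells, 37 C/5% CO2; ATP luminescence endpoint; normalized to cell wells and media blanks.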

A short description of experiment [5]: Primary qHTS to identify inhibitors of SARS-CoV-2 cell entry (AID 1645846; calls by dose curve; note: nearly all actives have a fitted effect of over 45% in size). Conditions: activity change, negative = inhibition: at 57.1 µM (top of the series) unless noted. A digest of the protocol: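 Inhibition of spike-mediated entry was scored in human ACE2-transfected Expi293F cells. Particles were MLV-pseudotyped with Wuhan-Hu-1 S carrying a 19-aa C-terminal deletion; signal was luciferase after two days, scaled between spike PP and fusion-protein-free PP.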

Experiment [6] concerns CRL-7250. In words: qHTS assay to identify novel small-molecules to repurpose for Merkel cell carcinoma treatment (AID 1296009). Note: nearly all actives have a fitted effect of over 60% in size. The following applies: MCC and control cell lines, CellTiter-Glo viability, 72 h; series mostly up to 92 µM. The method, boiled down:
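72 hr, 37 degree celsius; NPC 8-pt / MIPE 11-pt dose response; compound pinned in DMSO; CellTiter-Glo, 10 min RT, luminescence; normalized to no-cell and DMSO controls.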

In experiment [7] the target is ATP-dependent 6-phosphofructokinase (Trypanosoma brucei brucei) (UniProt O15648). Put plainly: qHTS Validation Assay to Find Inhibitors of T. brucei phosphofructokinase (AID 485368). The following applies: T. brucei PFK enzyme assay, qHTS 7-point titration; at 57.5 µM (top of the series). A digest of the protocol: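 Enzyme reaction in triethanolamine buffer pH 8.0 with 5 mM MgCl2, 0.01% Tween20 and 0.1% BSA; PFK 1.25 nM, F6P 0.5 mM, ATP 0.1 mM, 45 min RT. ADP quantified by ADP-Glo.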
Sequence of ATP-dependent 6-phosphofructokinase (Trypanosoma brucei brucei) (O15648 whole entry, looked up): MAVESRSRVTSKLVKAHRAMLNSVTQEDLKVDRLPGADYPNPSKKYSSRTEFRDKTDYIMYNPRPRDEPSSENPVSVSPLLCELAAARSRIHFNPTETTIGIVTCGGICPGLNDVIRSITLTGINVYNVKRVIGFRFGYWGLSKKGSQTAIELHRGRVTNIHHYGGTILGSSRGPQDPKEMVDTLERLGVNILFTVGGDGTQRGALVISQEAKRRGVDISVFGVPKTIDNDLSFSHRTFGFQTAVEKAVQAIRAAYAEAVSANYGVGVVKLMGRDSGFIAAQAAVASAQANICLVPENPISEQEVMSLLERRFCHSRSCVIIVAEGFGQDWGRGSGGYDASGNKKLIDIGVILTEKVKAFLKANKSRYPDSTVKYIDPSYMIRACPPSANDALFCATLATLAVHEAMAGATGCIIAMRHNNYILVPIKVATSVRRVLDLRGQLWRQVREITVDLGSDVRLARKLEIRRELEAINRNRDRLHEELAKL

Experiment [8] can be described thus: Inducers of the Endoplasmic Reticulum Stress Response (ERSR) in human glioma: Validation (AID 504836). Note: 0% is about no effect. The method, boiled down:
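ERSR induction read as luciferase luminescence (Bright-Glo, 10 min at room temperature) in stably transfected human U87-MG glioma cells exposed to compounds for 16 h, using GRP78 as sensor.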

For experiment [9], the target named is Ubiquitin carboxyl-terminal hydrolase 1 (Homo sapiens) (UniProt O94782). In words: Inhibitors of USP1/UAF1: Pilot qHTS (AID 504865).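 Note: rhodamine fluorescence freed from ubiquitin-rhodamine substrate followed over time; top concentration of the series differs between compounds; % is set by controls: 0 for no effect and ±100 for the full control effect; nearly all actives have a fitted effect of over 35% in size.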 The method, boiled down:
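In 50mM HEPES pH 7.8 containing 0.5mM EDTA, 1mM TCEP, 0.1 mg/ml BSA and 0.01% Tween-20, 1nM USP1/UAF1 is exposed to compound for 15 min, then Ub-Rho (150nM final) is added and fluorescence is read over time.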

Experiment [10] in a line: S16 Schwann cell PMP22 intronic element beta-lactamase assay (AID 624044; calls by dose curve;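 note: 0% = DMSO and -100% = potassium clavulanate positive control; nearly all actives have a fitted effect of over 15% in size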). A digest of the protocol:
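Rat S16 Schwann cells with beta-Lac driven by a PMP22 intronic element, compound-treated 24 h at 37 °C. LiveBLAzer FRET B/G read: 460 nm normalized to potassium clavulanate vs DMSO; 535 nm FRET as viability; concentration-effect curves classified.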

The nature of experiment [11]: HTS Assay for Allosteric Antagonists of the Human D2 Dopamine Receptor: Hit Validation in HTRF (AID 624455).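 Note: stable D1 dopamine receptor cell line scored for blocking the D1 response; % is set by controls: 0 for no effect and ±100 for the full control effect.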 A digest of the protocol:
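First, antagonism was screened by calcium flux in a force-coupled, inducible Hek293 Trex D2 line challenged with EC80 dopamine. Hits then went into an HTRF assay in cells stably expressing D1, testing inhibition of the D1 response.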

For experiment [12], the target named is Arylsulfatase A (Homo sapiens) (UniProt P15289). In words: qHTS screen for enhancers of Arylsulfatase A (ASA1): LOPAC Validation Assay (AID 720538). Note: 0% is about no effect. A digest of the protocol:
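MLD patient fibroblasts (SV40, ASA-I179S), 1536-well; adhere 6 hrs; cpd 48h, 37 degree C, 5% CO2; pNCS 0.5mM final in lysis buffer, 14h RT; stop 1N NaOH final; fluor. Ex525/Em598.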

Experiment [13] deals with Nucleoprotein (Lymphocytic choriomeningitis virus (strain Armstrong)) (UniProt P09992). Put plainly: qHTS for Inhibitors of the Functional Ribonucleoprotein Complex (vRNP) of Lymphocytic Choriomeningitis Arenaviruses (LCMV): LCMV Primary Screen - GLuc reporter signal (AID 1347086; calls by dose curve; note: % is set by controls: 0 for no effect and ±100 for the full control effect; nearly all actives have a fitted effect of over 70% in size).
Sequence of Nucleoprotein (Lymphocytic choriomeningitis virus (strain Armstrong)) (P09992 whole entry, looked up): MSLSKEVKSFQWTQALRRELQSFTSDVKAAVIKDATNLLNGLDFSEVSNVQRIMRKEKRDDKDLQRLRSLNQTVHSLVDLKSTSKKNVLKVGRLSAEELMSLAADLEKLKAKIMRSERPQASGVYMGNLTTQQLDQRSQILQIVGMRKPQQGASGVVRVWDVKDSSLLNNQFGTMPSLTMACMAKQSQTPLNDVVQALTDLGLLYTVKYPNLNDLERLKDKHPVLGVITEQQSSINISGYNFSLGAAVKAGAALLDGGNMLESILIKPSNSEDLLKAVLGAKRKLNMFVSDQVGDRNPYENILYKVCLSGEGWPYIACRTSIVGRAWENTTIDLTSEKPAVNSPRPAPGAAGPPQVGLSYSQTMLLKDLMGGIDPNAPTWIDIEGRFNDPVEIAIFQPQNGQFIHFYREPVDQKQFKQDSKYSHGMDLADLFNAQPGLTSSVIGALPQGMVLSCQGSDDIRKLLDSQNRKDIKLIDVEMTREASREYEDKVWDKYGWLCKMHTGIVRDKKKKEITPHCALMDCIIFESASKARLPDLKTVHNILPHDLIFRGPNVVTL
Experiment [14] is described as follows: Validation screen for inhibitors of Lassa infection (AID 463096; calls by dose curve; note: % is set by controls: 0 for no effect and ±100 for the full control effect).

Results filed as inconclusive are left out. Activity calls are given as the source filed them. Unless noted, calls come from the whole dose curve; as a rule, active = well fitted curve in the direction sought with a large enough effect; inconclusive = small, poorly fitted or top-dose-only effect, or another doubt; inactive = no such curve, though single readings can be large; an effect the other way counts as inactive or inconclusive.

Sequence of Arylsulfatase A (Homo sapiens) (P15289 whole entry, looked up): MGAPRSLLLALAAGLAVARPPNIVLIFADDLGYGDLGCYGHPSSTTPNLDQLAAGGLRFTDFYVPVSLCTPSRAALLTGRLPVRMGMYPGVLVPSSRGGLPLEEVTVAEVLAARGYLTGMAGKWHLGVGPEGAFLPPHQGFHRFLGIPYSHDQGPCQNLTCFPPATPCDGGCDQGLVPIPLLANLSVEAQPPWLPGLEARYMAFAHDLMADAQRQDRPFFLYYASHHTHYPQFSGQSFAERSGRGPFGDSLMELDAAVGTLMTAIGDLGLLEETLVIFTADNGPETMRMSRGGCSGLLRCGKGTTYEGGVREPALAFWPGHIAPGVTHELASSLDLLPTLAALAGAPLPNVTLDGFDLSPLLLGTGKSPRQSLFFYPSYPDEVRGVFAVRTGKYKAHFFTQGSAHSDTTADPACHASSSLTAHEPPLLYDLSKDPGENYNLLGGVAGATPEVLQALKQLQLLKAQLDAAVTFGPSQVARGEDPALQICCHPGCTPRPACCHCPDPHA
Sequence of Ubiquitin carboxyl-terminal hydrolase 1 (Homo sapiens) (O94782 whole entry, looked up): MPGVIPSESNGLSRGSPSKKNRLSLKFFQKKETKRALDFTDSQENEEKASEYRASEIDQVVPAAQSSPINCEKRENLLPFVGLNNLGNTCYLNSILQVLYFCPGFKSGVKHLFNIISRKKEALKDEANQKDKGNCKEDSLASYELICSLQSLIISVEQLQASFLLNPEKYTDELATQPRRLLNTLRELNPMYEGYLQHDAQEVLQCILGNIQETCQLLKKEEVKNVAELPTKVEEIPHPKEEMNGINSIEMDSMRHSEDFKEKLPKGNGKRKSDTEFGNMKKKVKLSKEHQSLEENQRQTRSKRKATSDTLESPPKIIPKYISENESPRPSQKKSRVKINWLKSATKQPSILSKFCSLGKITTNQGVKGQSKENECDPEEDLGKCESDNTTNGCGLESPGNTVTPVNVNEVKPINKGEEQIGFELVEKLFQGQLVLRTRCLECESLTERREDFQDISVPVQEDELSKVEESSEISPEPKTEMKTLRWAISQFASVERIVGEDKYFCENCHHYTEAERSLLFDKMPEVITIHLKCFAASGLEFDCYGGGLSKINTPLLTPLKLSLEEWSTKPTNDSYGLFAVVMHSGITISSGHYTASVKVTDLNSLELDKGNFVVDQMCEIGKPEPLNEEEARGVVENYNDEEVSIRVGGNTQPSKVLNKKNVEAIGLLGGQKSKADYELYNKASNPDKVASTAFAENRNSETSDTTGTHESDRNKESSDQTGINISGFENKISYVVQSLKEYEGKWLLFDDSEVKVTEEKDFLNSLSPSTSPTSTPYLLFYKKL

`COc1cc(NC(=O)c2ccc(-c3ccc(Cl)cc3)o2)cc(OC)c1`: the values for the Potency in experiment [1], in experiment [2] and in experiment [3] were 34.3 µM (active), 15.3 µM (active) and 21.7 µM (active), respectively. Besides, the Potency result in [4] and in experiment [6] was “inactive” in each case. Further, the activity change, negative = inhibition in experiment [5] is -4.11%.
For `COc1cc2c(cc1OC)C1CC(=O)C(CC(C)C)CN1CC2` (stereo unspecified), the compound was called inactive in [7], in [8] and in experiment [11]. Further, the Potency result in [9], in experiment [10], in experiment [12], in [1], in experiment [2] and in [3] was “inactive” throughout. The Potency entry in experiment [13], in experiment [4] and in experiment [6] was “inactive” in each case. For the same compound, the activity change, negative = inhibition in experiment [5] was -3.6%.
With `CCN1CCCC1CNC(=O)c1cc(S(N)(=O)=O)ccc1OC` (stereo unspecified), the Potency result in [14], in [1], in experiment [2], in experiment [3], in experiment [13] and in experiment [6] was “inactive” throughout. Also, the outcome in experiment [8] was inactive.

The record behind these values is PubChem BioAssay (NCATS).
